Here are results for 18 compounds from the supplement of paper PMC6607015.

Where a name gives a salt, the structure may show the parent alone.

Conditions in all cases: compound concentration in added solution (µM; 5 µl added to 20 µl cells): 10; 18 h
Assay [1] relates to A431. Kind of assay: LBPA endosome anti-LBPA integrated intensity (sum per cell), Z-score; higher = more LBPA staining. An outline of the steps:
(§1)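 HeLa MZ or A431 cells (3,500/well in 20 µl) were seeded onto 5 µl of 10 µM compound solution in duplicate 384-well imaging plates, incubated 18 h, then fixed in 4% PFA. Cells were stained with 6C4 anti-LBPA antibody, filipin, propidium iodide and CellTracker green, and four 20× images were taken per well. MetaXpress segmentation gave per-cell integrated LBPA or filipin intensity, either whole-cell or within LBPA endosomes. Values are Z-scores normalised in AcuityXpress.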

Assay [2] concerns HeLa MZ. The description is as above. In short, it runs like this: as §1
Assay [3] has as its system A431. Nature of the assay: whole-cell filipin (free cholesterol) integrated intensity, Z-score; higher = more cholesterol staining. In short, it runs like this:
as §1

Assay [4] deals with HeLa MZ. Described as above. In short, it runs like this:
as §1

In assay [5] the test system is A431. Kind of assay: filipin (cholesterol) integrated intensity within LBPA endosomes, Z-score; higher = more cholesterol in LBPA endosomes. An outline of the steps: as §1
For assay [6], the system named is HeLa MZ. Described as above. In short, it runs like this: as §1

For `OCCN1CCN(CCCN2c3ccccc3C=Cc3ccccc32)CC1` [Opipramol dihydrochloride], the “LBPA endosome anti-LBPA integrated intensity (z-score)” value in the assay with A431 [1] stood at 0.228; in the assay with HeLa MZ [2], 1.81. Also, the “whole-cell filipin (z-score)” value in the assay with A431 [3] is 0.629; in the assay with HeLa MZ [4] it was -0.0646. Besides, the “filipin (z-score)” value worked out at 0.712 in the assay on A431 [5] and 1.15 with HeLa MZ [6].

Take `CCCCOc1cc(C(=O)OCCN(CC)CC)ccc1N` [Benoxinate hydrochloride]: the “LBPA endosome anti-LBPA integrated intensity (z-score)” value with A431 [1] worked out at 1.79; in the assay on HeLa MZ [2], 1.63. Further, the “whole-cell filipin (z-score)” value in the assay with A431 [3] was 0.624; in the assay on HeLa MZ [4], -0.0981. For the same compound, the “filipin (z-score)” value stood at 0.826 in the assay with A431 [5] and 0.624 in the assay on HeLa MZ [6].

In the case of `CCN(CC)CCOCCOC(=O)C1(c2ccccc2)CCCC1` [Carbetapentane citrate], the “LBPA endosome anti-LBPA integrated intensity (z-score)” value in the assay on A431 [1] is 0.618; in the assay with HeLa MZ [2], 1.63. For the same compound, the entries for the “whole-cell filipin (z-score)” value in the assay on A431 [3] and in the assay with HeLa MZ [4] were 0.819 and 0.39, respectively. The “filipin (z-score)” value with A431 [5] was 0.894; in the assay on HeLa MZ [6], 0.461.

Consider `CC(C)(C#N)c1cc(Cn2cncn2)cc(C(C)(C)C#N)c1` [Anastrozole], for which the “LBPA endosome anti-LBPA integrated intensity (z-score)” value is -0.573 in the assay on A431 [1] and -1.31 with HeLa MZ [2]. Further, the “whole-cell filipin (z-score)” value was -0.205 in the assay with A431 [3] and -0.00341 in the assay on HeLa MZ [4]. Besides, the “filipin (z-score)” value was -0.428 in the assay on A431 [5] and -0.659 in the assay with HeLa MZ [6].

Take `Cc1[nH]c(=O)c(C#N)cc1-c1ccncc1` [Milrinone]: the “LBPA endosome anti-LBPA integrated intensity (z-score)” value in the assay with A431 [1] was -0.393; in the assay with HeLa MZ [2], 0.29. Also, the entries for the “whole-cell filipin (z-score)” value with A431 [3] and in the assay with HeLa MZ [4] were -0.171 and -0.0695, respectively. The entries for the “filipin (z-score)” value in the assay with A431 [5] and in the assay with HeLa MZ [6] were -0.351 and -0.372, respectively.

Consider `Cn1c(=O)c2c(ncn2CC(O)CO)n(C)c1=O` (stereo not drawn) [Diprophylline], for which the “LBPA endosome anti-LBPA integrated intensity (z-score)” value in the assay on A431 [1] was -0.55; in the assay on HeLa MZ [2], -0.754. The “whole-cell filipin (z-score)” value is -0.617 in the assay on A431 [3] and -0.852 in the assay with HeLa MZ [4]. Moreover, the “filipin (z-score)” value with A431 [5] is -0.554; in the assay on HeLa MZ [6] it was -0.628.

Regarding `C[C@]12CC[C@@H]3c4ccc(O)cc4CC[C@H]3[C@@H]1CCC2=O` [Estrone], the “LBPA endosome anti-LBPA integrated intensity (z-score)” value in the assay on A431 [1] is -0.124; in the assay on HeLa MZ [2] it was 0.505. Besides, the results for the “whole-cell filipin (z-score)” value in the assay on A431 [3] and in the assay on HeLa MZ [4] were -0.166 and -0.0664, respectively. Also, the “filipin (z-score)” value in the assay with A431 [5] was -0.236; with HeLa MZ [6] it was -0.151.

As for `Cc1c(C)c2c(c(C)c1O)CCC(C)(COc1ccc(CC3SC(=O)NC3=O)cc1)O2` (stereo not drawn) [Troglitazone], the entries for the “LBPA endosome anti-LBPA integrated intensity (z-score)” value in the assay on A431 [1] and with HeLa MZ [2] were -0.514 and -0.51, respectively. For the same compound, the “whole-cell filipin (z-score)” value was -0.29 in the assay on A431 [3] and -0.287 in the assay on HeLa MZ [4]. Besides, the “filipin (z-score)” value was -0.459 in the assay with A431 [5] and -0.355 in the assay on HeLa MZ [6].

With `CC(CCc1ccc(O)cc1)NCCc1ccc(O)c(O)c1` (stereo not drawn) [Dobutamine hydrochloride], the “LBPA endosome anti-LBPA integrated intensity (z-score)” value in the assay on A431 [1] is -0.212; with HeLa MZ [2] it was 0.142. The “whole-cell filipin (z-score)” value in the assay with A431 [3] was -0.349; with HeLa MZ [4] it was -0.893. The “filipin (z-score)” value is -0.473 with A431 [5] and -0.28 with HeLa MZ [6].

For the compound `Cc1c(OCC(F)(F)F)ccnc1C[S+]([O-])c1nc2ccccc2[nH]1` (stereo not drawn) [Lansoprazole], the “LBPA endosome anti-LBPA integrated intensity (z-score)” value with A431 [1] was -0.504; in the assay with HeLa MZ [2], 0.142. For the same compound, the “whole-cell filipin (z-score)” value is 0.199 in the assay on A431 [3] and 0.176 with HeLa MZ [4]. Further, the “filipin (z-score)” value in the assay with A431 [5] is -0.31; with HeLa MZ [6], -0.222.

Regarding `COc1cc(OC)c(C(=O)CCCN2CCCC2)c(OC)c1` [Buflomedil hydrochloride], the figures for the “LBPA endosome anti-LBPA integrated intensity (z-score)” value in the assay with A431 [1] and in the assay with HeLa MZ [2] were -0.502 and 0.473, respectively. Besides, the “whole-cell filipin (z-score)” value was -0.535 in the assay on A431 [3] and -0.534 in the assay on HeLa MZ [4]. Further, the entries for the “filipin (z-score)” value with A431 [5] and in the assay on HeLa MZ [6] were -0.503 and -0.263, respectively.

Take `CCn1cc(C(=O)O)c(=O)c2cnc(N3CCNCC3)nc21` [Pipemidic acid]: the “LBPA endosome anti-LBPA integrated intensity (z-score)” value with A431 [1] was -0.522; in the assay on HeLa MZ [2], 0.188. Also, the “whole-cell filipin (z-score)” value in the assay on A431 [3] is -0.242; in the assay with HeLa MZ [4], 0.338. For the same compound, the “filipin (z-score)” value is -0.361 with A431 [5] and -0.281 in the assay with HeLa MZ [6].

For the compound `N=C(N)NCC1COC2(CCCCC2)O1` (stereo not drawn) [Guanadrel sulfate], the “LBPA endosome anti-LBPA integrated intensity (z-score)” value is -0.435 with A431 [1] and -0.453 with HeLa MZ [2]. Also, the figures for the “whole-cell filipin (z-score)” value in the assay on A431 [3] and in the assay with HeLa MZ [4] were -0.472 and -0.401, respectively. Also, the “filipin (z-score)” value was -0.413 in the assay with A431 [5] and -0.438 with HeLa MZ [6].

On to `O=C(O)CCC(=O)Nc1ccc(S(=O)(=O)Nc2nccs2)cc1` [Succinylsulfathiazole], for which the “LBPA endosome anti-LBPA integrated intensity (z-score)” value in the assay on A431 [1] was -0.428; in the assay on HeLa MZ [2], -0.709. Further, the “whole-cell filipin (z-score)” value was -0.288 in the assay on A431 [3] and -0.818 in the assay with HeLa MZ [4]. The “filipin (z-score)” value in the assay on A431 [5] is -0.463; in the assay on HeLa MZ [6], -0.508.

As for `CC(=O)OCC(=O)[C@@]1(O)CC[C@H]2[C@@H]3CCC4=CC(=O)C=C[C@]4(C)[C@@]3(F)[C@@H](O)C[C@@]21C` [Isoflupredone acetate], the “LBPA endosome anti-LBPA integrated intensity (z-score)” value in the assay on A431 [1] was -0.244; in the assay with HeLa MZ [2] it was -0.851. Also, the entries for the “whole-cell filipin (z-score)” value with A431 [3] and in the assay with HeLa MZ [4] were -0.383 and -0.16, respectively. The “filipin (z-score)” value was -0.17 in the assay on A431 [5] and -0.357 in the assay on HeLa MZ [6].

Turning to `COC(=O)C1=C(C)NC(C)=C(C(=O)OCC(C)C)C1c1ccccc1[N+](=O)[O-]` (stereo not drawn) [Nisoldipine], the “LBPA endosome anti-LBPA integrated intensity (z-score)” value with A431 [1] turned out to be 0.222; with HeLa MZ [2] it was 1.99. Also, the “whole-cell filipin (z-score)” value in the assay on A431 [3] worked out at 0.622; with HeLa MZ [4] it was 0.224. Further, the entries for the “filipin (z-score)” value with A431 [5] and with HeLa MZ [6] were -0.263 and -0.481, respectively.

Consider `COc1cc2nc(N3CCN(C(=O)c4ccco4)CC3)nc(N)c2cc1OC` [Prazosin hydrochloride], for which the “LBPA endosome anti-LBPA integrated intensity (z-score)” value in the assay with A431 [1] is 2.82; with HeLa MZ [2], 1.41. Further, the “whole-cell filipin (z-score)” value stood at 1.2 in the assay on A431 [3] and 0.626 with HeLa MZ [4]. Moreover, the “filipin (z-score)” value with A431 [5] turned out to be 0.829; in the assay on HeLa MZ [6] it was 0.146.

On to `CN(C)CCCOc1nn(Cc2ccccc2)c2ccccc12` [Benzydamine hydrochloride], for which the figures for the “LBPA endosome anti-LBPA integrated intensity (z-score)” value in the assay with A431 [1] and in the assay on HeLa MZ [2] were 1.07 and 2.25, respectively. The “whole-cell filipin (z-score)” value in the assay with A431 [3] is 1.71; in the assay on HeLa MZ [4], -0.196. Further, the “filipin (z-score)” value in the assay with A431 [5] stood at 1.63; in the assay on HeLa MZ [6], 0.942.
